Screening data: PubChem BioAssay, several laboratories
TIM10 inh: TIM10 yeast growth inhibition; S. cerevisiae TIM10 strain growth, BacTiter-Glo luminescence, 24 h; inhibition, % at 10 µM; 330,000 compounds, 1.4% hits; AID 463195;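 active = inhibition of 40% or more at the single tested concentration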;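 note: wild-type TIM10 isogenic control strain grown at permissive 25 °C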
NALP1 inh: NALP1 inhibition; S. cerevisiae NALP1/ASC/caspase-1 growth, X-gal OD620, 72 h; inhibition, % at 10 µM; 280,000 compounds, 0.61% hits; in the data active = inhibition mostly above about 24%, no sharp cut-off; inactive = mostly below about 32%
NLRP3 yeast inh: inhibitors of NALP3 inflammasome in yeast; 330,000 compounds, 0.39% hits; Yeast reconstituted NLRP3/ASC/caspase-1, beta-gal luminescence, 24 h; inhibition, % at 10 µM;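 active = inhibition of 50% or more; inactive = inhibition below 50%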;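 note: plate controls were induced DMSO wells for no effect and uninduced yeast grown without galactose for full effect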
tim10-1 inh: tim10-1 yeast growth inhibition; S. cerevisiae tim10-1 ts strain growth, BacTiter-Glo, 24 h; inhibition, % at 20 µM; 330,000 compounds, 2.2% hits;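 active = inhibition of at least 40%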;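 note: mutant grown at 25 °C; 0% = DMSO wells with yeast and 100% = wells holding no yeast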
tim23-1 inh: tim23-1 yeast growth inhibition; S. cerevisiae tim23-1 growth, BacTiter-Glo luminescence, 24 h; inhibition, % at 20 µM; 330,000 compounds, 1.3% hits; AID 463212;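 active = growth inhibition of the mutant yeast at or above 50%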;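 note: temperature-sensitive mutant grown at 25 °C; plate controls were DMSO-treated mutant yeast for no effect and medium wells lacking yeast for full effect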
SKKanGAS inh: blocks kanamycin growth of S. pyogenes SKKanGAS strain; 300,000 compounds, 1.3% hits; BacTiter-Glo, 6 h; inhibition, % at 7.5 µM;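 active = mean replicate score, as percent of positive control median, at least 50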;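 note: strain carries kanamycin resistance gene driven by streptokinase promoter and grows in 40 µg/ml kanamycin; loss of luminescence reflects streptokinase promoter inhibition or plain growth inhibition; 0% = median of DMSO wells and 100% = positive control at its reference dose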
Numbers without * were called inactive; x = not tested or not shown. Sampled rows, rich in hits. Any-hit rate of the full collection: about 4.9%.

SMILES	TIM10 inh	NALP1 inh	NLRP3 yeast inh	tim10-1 inh	tim23-1 inh	SKKanGAS inh
N/C(CSc1ccc(Cl)cc1)=N\S(=O)(=O)c1ccc(Cl)cc1	1.4	8.5	15.2	-9.4	16.8	0.8
CC(C)CC(=O)NC(=S)NNC(=O)c1ccc(NC(=O)C2CCCCC2)cc1	-14.8	-2.4	17.0	-15.6	2.2	87.7*
O=C(Nc1ccc2oc(=O)ccc2c1)c1cc2ccccc2o1	11.7	5.3	-15.5	3.8	19.1	0.7
C=CCOc1cccc(/C=C/c2nc3ccccc3c(=O)[nH]2)c1	3.3	-22.1	27.9	3.3	3.5	5.3
COc1ccc(OCC(=O)NC(=S)Nc2ccc(N3CCOCC3)c(Cl)c2)cc1	24.8	18.9	17.6	29.7	15.6	68.0*
Cc1cc(NC(=O)c2cccc3c2C(=O)N(C2CCCCC2)C3)ccc1Br	0.5	12.0	15.2	30.6	-15.4	2.1
CCOc1ccccc1NC(=O)C(NCC1CCCCC1)c1ccccc1 (stereo unspecified)	17.4	2.2	4.4	11.2	41.1	54.9*
Oc1ccc2oc3c(c2c1/C=N/n1cnnc1)CCCC3	9.6	-8.0	25.1	27.2	9.1	-7.2
Cc1nc(-c2cccc(NC(=O)c3cccs3)c2)cs1	15.0	-47.3	29.9	-2.8	33.1	-5.7
CCCCCNc1nc(-c2ccccc2)nc(-n2ccnc2)n1	5.2	-14.8	5.7	18.8	0.6	-4.3
CCCCNc1nc(CC)c2c(c1C#N)CCCC2	8.4	40.9*	-3.1	9.1	3.5	34.8
Cc1cc2cc(CCNC(=O)c3ccc(C)c([N+](=O)[O-])c3)c(=O)[nH]c2cc1C	10.2	24.6	19.0	-0.1	8.7	0.5
COC(=O)c1c(NC(NC(=O)C(C)(C)C)C(Cl)(Cl)Cl)sc2c1CCC2 (stereo unspecified)	31.1	-1.8	7.9	36.4	26.4	59.2*
O=C(CCN1C(=O)C2C3C=CC(C3)C2C1=O)NC1CCCCC1 (stereo unspecified)	12.4	36.8*	3.0	17.1	13.3	-4.2
COc1cc(OC)c(OC)cc1CNC(=O)c1cc(S(=O)(=O)N2CCOCC2)ccc1F	-3.5	x	9.5	-16.8	-7.7	x
NS(=O)(=O)c1ccc(-c2ccc(/C=C3\SC(=S)N(C4CCS(=O)(=O)C4)C3=O)o2)cc1 (stereo unspecified)	5.7	x	20.8	25.3	20.0	73.4*
CCCCOc1ccc(C(=O)O)cc1	5.5	19.9*	45.2	7.2	8.0	1.2
CC1=CC(C)(C)n2c(O)c(N=N)c3c(C)c(C)cc1c32	23.9	20.4	15.4	30.1	34.2	67.7*
C[C@@]12C(=O)N(c3ccc(F)cc3)C(=O)N1[C@@H]1c3ccccc3OC[C@@H]1[C@H]2c1ccccc1	18.9	12.7	-22.3	26.4	34.0	4.2
COc1cc(C(=O)NNC(=S)NC(=O)/C=C/c2ccccc2)cc(OC)c1OC	19.4	10.7	27.6	21.4	-5.1	93.2*
COc1ccc(-c2csc(Nc3ccc(S(=O)(=O)Nc4cc(C)on4)cc3)n2)cc1C	19.7	8.6	7.1	8.8	8.7	68.3*
O=C(/C=C/c1cccc([N+](=O)[O-])c1)NC(=S)Nc1ccccc1C(=O)O	x	9.8	x	x	x	x
Cc1ccc(OC(C)C(=O)N(C)c2ccccc2)c([N+](=O)[O-])n1 (stereo unspecified)	9.2	x	7.2	-6.5	-3.5	x
COc1cc(CNc2cccc(F)c2)cc(Br)c1O	3.2	31.8*	0.5	3.3	15.8	27.9
CC(C)(C)c1ccc(S(=O)(=O)N2CCNC(=O)C2)cc1	-1.6	x	18.2	-2.6	9.8	x
SMILES	TIM10 inh	NALP1 inh	NLRP3 yeast inh	tim10-1 inh	tim23-1 inh	SKKanGAS inh
CCOC(=O)c1ccc(NC(=O)C2COc3ccccc3O2)cc1 (stereo unspecified)	-4.0	9.5	31.7	22.3	37.7	-2.0
COc1ccccc1/C=C1\SC(=S)N(CCC(=O)NNC(=O)c2ccccc2O)C1=O	18.4	1.6	12.0	18.7	13.8	51.9*
CC(C)n1nnnc1SCC(=O)N1CCN(Cc2ccc3c(c2)OCCO3)CC1	2.6	x	8.4	-21.2	3.4	x
COc1ccc(/C=N\NC(=O)c2cc(O)c(O)c(O)c2)cc1COc1ccc(C(=O)OCC(C)C)cc1	8.3	16.5	16.3	23.3	29.5	89.6*
Cc1cc(C)n(-c2nc(NCCC(C)C)c3c4c(sc3n2)COC(C)(C)C4)n1	x	0.0	x	x	x	64.5*
Oc1[nH]c(=S)sc1/C=C1\C(c2ccccc2)=Nc2ccccc21	x	14.0	x	x	x	76.2*
CCC(=O)N1CCC2(CC1)Oc1ccc(F)cc1C(=O)C21CC(c2ccc(Cl)cc2)=NO1 (stereo unspecified)	11.5	-0.5	9.6	14.1	25.8	6.5
O=C(NNC(=O)C1C2C=CC(C2)C1C(=O)O)c1cc(Cl)ccc1O (stereo unspecified)	10.0	8.4	3.3	5.1	13.3	x
Cc1cc(C)c2nc(NNC(=O)c3ccc(S(=O)(=O)N4CC(C)CC(C)C4)cc3)sc2c1 (stereo unspecified)	-9.4	28.9	-2.6	7.7	24.6	82.4*
Cc1c(C=O)c2cc(OCc3ccccc3)ccc2n1C	7.0	-13.0	45.1	18.5	42.9	1.2
O=[N+]([O-])c1ccccc1S(=O)(=O)N1CCN(C2CCN(Cc3ccccc3)CC2)CC1	-9.2	1.0	11.2	-4.3	1.9	-4.5
O=C(/C=C/c1cccc([N+](=O)[O-])c1)NCc1ccccc1	10.7	-23.3	16.9	6.3	11.5	0.5
CCc1nnc(NC(=O)CSc2nnc(CNc3ccc(F)cc3)n2C2CCCCC2)s1	-6.6	32.2*	12.4	13.3	-9.2	2.9
COc1ccc(NC(=O)c2ccc(NC(=O)c3cccs3)cc2)cc1	-23.6	31.9	4.5	-9.2	-20.8	-7.3
O=C(Nc1cc([N+](=O)[O-])ccc1O)c1cccc(NC(=O)c2ccco2)c1	-0.7	28.4	18.4	1.2	7.2	52.9*
Cc1ccc(C(=O)CC(=O)c2cc(Cl)ccc2O)cc1	23.9	9.0	14.1	29.0	22.4	125.6*
COc1cccc(C(=O)O/N=C(\N)c2ccc([N+](=O)[O-])cc2)c1	-4.4	-24.5	4.4	26.5	1.3	15.9
CCOc1ccc(CCNC(=O)c2cc(C)nc3ccccc23)cc1OCC	7.8	10.3	13.8	9.8	18.0	-0.7
Cc1onc(-c2ccccc2)c1C(=O)NC(=S)NNC(=O)c1cc(-c2ccc(F)cc2)n[nH]1	-6.7	x	14.7	20.2	21.4	119.2*
C=CCN(c1nc(C)cc(OC)n1)S(=O)(=O)c1ccccc1	5.3	9.8	-5.4	33.2	35.7	1.7
CC(=O)c1cccc(OCC(O)CNCCOc2ccc(C)cc2)c1 (stereo unspecified)	10.1	19.9	23.9	1.0	-10.3	-3.6
CCOC(=O)c1ccc(-n2c(O)c(/C=N/NC(=O)C3COc4ccccc4O3)c3ccccc3c2=O)cc1 (stereo unspecified)	10.3	-17.1	16.5	20.5	-2.7	102.9*
COc1ccc2c(Cl)c(C(=O)NCCc3ccc(S(N)(=O)=O)cc3)sc2c1	-14.3	24.0	7.3	7.9	-8.3	-5.0
Cc1cc(C)cc(NC(=O)C(OC(=O)c2ccc(NC(=O)CC#N)cc2)c2ccccc2)c1 (stereo unspecified)	7.9	x	5.6	5.7	4.1	56.7*
Cc1cc(NC(=O)Nc2cccc(Cl)c2)n(-c2ccccc2)n1	-11.5	8.5	5.6	11.8	12.5	-15.7
